Laboratory results from PubChem BioAssay (NCI).
The panel holds about 83,000 compounds, 20% with a hit somewhere; the sample as a whole holds those more often.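 Assay: single dose, 48 h. Readout: percent growth (0 = no net growth; negative = cell death). Active: <10.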 A number with no mark means an inactive call. Active and inactive are the calls of the source.

Legend:
Assay in all cases: NCI-60 one-dose screen, 48 h (100 = growth as untreated, 0 = no growth, -100 = all killed)
Details in all cases: 10 µM unless noted
HCT-15 colon = tested on: HCT-15 colon
HT29 colon = tested on: HT29 colon
SNB-75 CNS = tested on: SNB-75 CNS
SNB-19 CNS = tested on: SNB-19 CNS
U251 CNS = tested on: U251 CNS
PC-3 prostate = tested on: PC-3 prostate
SK-MEL-5 melanoma = tested on: SK-MEL-5 melanoma
UACC-62 melanoma = tested on: UACC-62 melanoma
LOX IMVI melanoma = tested on: LOX IMVI melanoma
SK-MEL-28 melanoma = tested on: SK-MEL-28 melanoma

Row | SMILES | growth (HCT-15 colon) | growth (HT29 colon) | growth (SNB-75 CNS) | growth (SNB-19 CNS) | growth (U251 CNS) | growth (PC-3 prostate) | growth (SK-MEL-5 melanoma) | growth (UACC-62 melanoma) | growth (LOX IMVI melanoma) | growth (SK-MEL-28 melanoma)
1 | COC(=O)c1nc(-c2ccc(C)cc2)oc1S(=O)(=O)c1cccc(OC)c1 | 62% | 97.1% | 83.3% | 101% | 96.5% | 103% | 97.8% | 92.5% | 57.1% | 99.2%
2 | OCCn1cc(-c2nc(-c3c[nH]c4ncccc34)cs2)c2ccccc21 | 55.9% | 95% | 55.2% | 88.1% | 78.9% | 61.8% | 77.5% | 69.9% | 77.7% | 104%
3 | O=C(NCCCl)Nc1ncccc1OCc1ccccc1 | 95% | 94.5% | 103% | 103% | 110% | 99% | 95.9% | 92.5% | 102% | 108%
4 | CCCc1c(OC(=O)c2ccccc2)nc2[nH]c(=O)sc2c1C | 98.3% | 104% | 88.9% | 96% | 97.7% | 97.2% | 98% | 88.8% | 98.3% | 104%
5 | CC(C)c1ccc(-n2c(=S)[nH]c3sc4cc(O)ccc4c3c2=O)cc1 | 97.7% | 113% | 85.9% | 90.4% | 103% | 100% | 98.6% | 93.6% | 96.9% | 103%
6 | CNC(=O)c1[nH]cc(-c2ccc(OC)cc2)c1-c1cc(OC)c2c(c1OC)OCO2 | 97.1% | 108% | 66.9% | 93.9% | 98.4% | 92.1% | 100% | 90% | 96.5% | 101%
7 | Cc1ccc(C2=Nc3c(N)ncnc3NC(c3cccc(Nc4ccnc5cc(C(F)(F)F)ccc45)c3)C2)cc1 (stereo not given) | 6.14% (active) | 5.98% (active) | 21.7% | 43.6% | 31.1% | 16.1% | 12.1% | 48.7% | 26.7% | 52.3%
8 | Nc1ncnc2c1c(-c1cccc(Cl)c1)nn2CC(=O)N1CCOCC1 | 101% | 99.7% | 94.2% | 93.9% | 102% | 96.6% | 101% | 93.7% | 103% | 105%
9 | O=C1/C=C/[C@@H](O)[C@@H]2C[C@@H](O)C[C@H]2/C=C/CCC[C@H](CCc2ccccc2)O1 | 11% | 3.12% (active) | 28.9% | 31.4% | 20.1% | 16.7% | -92.9% (active) | 23.7% | -59.1% (active) | -2.32% (active)
10 | Fc1cc2c(cc1Cl)N(c1ncnc3ccc(-c4ccc5n[nH]nc5c4)cc13)CC2 | 95.7% | 95% | 22.1% | 80% | 86.9% | 71.1% | 91.2% | 78.7% | 86% | 86.9%
11 | Nc1cnc(C(=O)NNc2nc3cc(F)ccc3n3cccc23)cn1 | 24.8% | 35% | 87.2% | 36.1% | 36.7% | 47.2% | 34.5% | 22.7% | 22% | 40%
12 | CCCCCCCC[C@@H]1N[C@@H](C(=O)OC)Cc2c1[nH]c1ccccc21 | 94.2% | 111% | 81.6% | 96.6% | 91.5% | 94.6% | 97.3% | 69.1% | 93.1% | 94.2%
13 | O=C(CN1CCOCC1)Nc1nc(-c2cc3ccccc3oc2=O)cs1 | 104% | 103% | 82.2% | 101% | 98.7% | 97.5% | 99.2% | 92.5% | 95.6% | 104%
14 | CCOC(=O)c1c2c(n3cccc(F)c13)C(=O)c1ncccc1C2=O | 12.7% | 8.73% (active) | 28.7% | 11.3% | -35.5% (active) | 13.7% | -23% (active) | -33.4% (active) | -20.9% (active) | 37.4%
15 | COc1ccc(/C=N/C2=C(C#N)C(c3ccccc3)c3ccc4ccccc4c3O2)cc1 (stereo not given) | 15.8% | 6.29% (active) | 15.5% | 24.6% | 18.5% | 8.18% (active) | 16.3% | 15.8% | 29.5% | 41.4%
16 | O=C1c2c(c3c4ccccc4[nH]c3c3ccc4ccccc4c23)C(=O)N1CCN1CCOCC1 | 20.6% | 35.6% | 63.7% | 56% | 32.3% | 35.1% | 37.4% | 38.7% | 27.2% | 73.9%
17 | CCN1C(=S)N(c2ccccc2)C2C1NN=c1s/c(=C3\C(=O)N(C(C)C)c4ccccc43)c(=O)n12 (stereo not given) | 93.3% | 69.6% | 61% | 81.9% | 64.6% | 79.3% | 92.1% | 83.5% | 47.5% | 102%
18 | NC(=O)c1cccc(-n2ccc3cc(NC(=O)c4ccc(N5CCOCC5)c(C(F)(F)F)c4)ccc32)n1 | 33.8% | 14.3% | 52.8% | 70.7% | 44.1% | 34.5% | 49.7% | 50.9% | 64.4% | 64.7%
19 | C[C@@H](CO)[C@@H]1CCC=C2CC[C@]3(C)[C@H](CC[C@@H]4[C@@]5(C)CCCNC(C)(C)[C@@H]5CC[C@]43C)[C@H]21 | -5.42% (active) | 1.93% (active) | 92.3% | 88.4% | 18.8% | 47.1% | 72.2% | 80.3% | -52.2% (active) | 70.5%
20 | Fc1ccc(CNc2c3ccccc3nc3ccccc23)c(F)c1 | 28.7% | 21.8% | 81.1% | 41.5% | 44.1% | 68.9% | 69.4% | 59.1% | 21.5% | 90.4%
21 | Nc1n[nH]c2cccc(C#Cc3cccc(NC(=O)c4cc(F)cc(C(F)(F)F)c4)c3)c12 | 74.4% | 48.3% | 98.6% | 104% | 93.7% | 64.1% | 71.7% | 48.1% | 37% | 66.8%
22 | O=C(Nc1ccccc1O)c1ccc(CNC(=O)c2sccc2Nc2ccnc(C(F)(F)F)c2)cc1 | 47.6% | 53% | 36.9% | 68.9% | 40.6% | 35.2% | 25.1% | 27.7% | 53.6% | 63.6%
23 | C#COc1cccc(Nc2c(C#N)cnc3ncc(NC(=O)CCl)cc23)c1 | 22.8% [6.25 µM] | 3.12% [6.25 µM] (active) | 54.2% [6.25 µM] | 11% [6.25 µM] | -42.8% [6.25 µM] (active) | 19.6% [6.25 µM] | 47.7% [6.25 µM] | 37.5% [6.25 µM] | -2.95% [6.25 µM] (active) | 50.8% [6.25 µM]
24 | Cn1cc(-c2ccc3nc(-c4ccc(CC(=O)ONc5cc(C(C)(C)C)on5)cc4)cnc3c2)cn1 | 16.5% | 39.6% | 37.4% | 67.4% | 32.3% | 34.8% | 58.8% | 27.6% | 30.5% | 44.4%
25 | Cc1ccccc1/C=C/C(=O)c1cccc(OCCCOc2cccc(C(=O)/C=C/c3ccccc3C)c2)c1 | 87.2% [3 µM] | 79.6% [3 µM] | 86.1% [3 µM] | 97.1% [3 µM] | 76.1% [3 µM] | 88.8% [3 µM] | 99.5% [3 µM] | 80.2% [3 µM] | 67.5% [3 µM] | 112% [3 µM]
26 | CCCCCCCCCCCCCCCCCCOc1ccccc1CC(=O)OCC[N+](C)(C)C | 57.5% | 8.73% (active) | -16.4% (active) | 29.9% | -76.6% (active) | 5.84% (active) | 25.3% | 18.6% | 29.3% | 64.8%
